Screening data: PubChem BioAssay, several laboratories
Mtb bLac sens: beta-lactam sensitization of Mtb H37Rv; actives 0.27% (n = 330,000); M. tuberculosis H37Rv growth with meropenem, percent inhibition; inhibition, % at 25 µM; call rule not given here;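 note: growth measured after seven days incubation then overnight dye step; 0% = bacteria only wells and 100% = bacteria with antibiotic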
UGM FP inh: Mtb UDP-galactopyranose mutase inhibition; purified UGM, fluorescence polarization probe displacement; P9WIQ1; actives 0.06% (n = 320,000); inhibition, % at 10 µM; in the data active = inhibition above about 10%, passing the limit was not always enough; inconclusive = no clear call, values can overlap the other calls
RecA intein inh: inhibitors of M. tuberculosis RecA intein splicing | inhibition, % (no concentration beside the values) | cell-free RecA intein splicing, fluorescence | actives 0.75% (n = 290,000); in the data active = inhibition above about 30%; inconclusive = no clear call, values can overlap the other calls;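 note: 0% = vehicle wells and 100% = reference inhibitor control wells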
Rv3671c protease: inhibitors of M. tuberculosis serine protease Rv3671c | P9WHR9 | inhibition, % at 5.96 µM | actives 0.048% (n = 320,000) | AID 2606; in the data active = inhibition above about 38%;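 note: extracellular domain of Rv3671c used as enzyme; 0% = enzyme with DMSO and 100% = no enzyme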
Target sequence (P9WHR9 whole entry, looked up, the tested form may be a part): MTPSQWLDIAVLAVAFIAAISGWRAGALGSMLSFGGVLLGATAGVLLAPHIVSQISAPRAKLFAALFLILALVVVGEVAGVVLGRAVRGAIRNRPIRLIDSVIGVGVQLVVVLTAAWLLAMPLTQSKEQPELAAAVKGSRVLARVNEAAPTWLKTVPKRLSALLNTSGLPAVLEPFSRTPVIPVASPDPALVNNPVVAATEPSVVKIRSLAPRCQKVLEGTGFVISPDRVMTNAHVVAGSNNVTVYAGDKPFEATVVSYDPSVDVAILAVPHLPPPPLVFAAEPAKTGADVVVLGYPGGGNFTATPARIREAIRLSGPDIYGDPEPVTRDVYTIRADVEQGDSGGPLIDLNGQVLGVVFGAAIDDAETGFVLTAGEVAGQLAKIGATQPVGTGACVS
MazEF act: increases E. coli MazEF RNase cleavage of RNA; actives 0.32% (n = 350,000); activation, % at 20 µM; FAM/BHQ RNA-DNA oligo cleavage fluorescence, 5 h; in the data active = activation above about 50%
TcdB GH inh: TcdB glycohydrolase inhibition | P18177 | TcdB glycohydrolase enzymatic assay, plate reader | inhibition, % at 9.99 µM | actives 0.24% (n = 350,000); in the data active = inhibition above about 10%
An asterisk follows results filed as active. Rows were chosen to be rich in hits. Some 0.97% of all compounds tested hit in one or more screens of this group.

NC(=O)C[n+]1cccc2ccccc21 was read as Mtb bLac sens 0.6, UGM FP inh 11.3*, RecA intein inh -5.0, Rv3671c protease 4.0, MazEF act -45.0 and TcdB GH inh 0.7.
COCC(=O)N1CC[C@@H]2[C@H]1c1cc(-c3cccc(OC)c3)ccc1N(C)[C@H]2CO was read as TcdB GH inh 13.5*.
`CC[n+]1c(/C=C(\C)OC)sc2ccccc21` gave MazEF act 1.9 and TcdB GH inh 1.5.
`N/C(=N\N=C\c1ccc(O)cc1)c1nonc1N` gave Mtb bLac sens -6.6, UGM FP inh -0.4, RecA intein inh 0.6, Rv3671c protease 8.1, MazEF act 5.0 and TcdB GH inh 28.4*.
For CC(=O)C(Sc1nccc(-c2cccs2)n1)C(C)=O the results were Mtb bLac sens -8.0, UGM FP inh 1.2, RecA intein inh 0.5, Rv3671c protease -5.5, MazEF act 4.4 and TcdB GH inh 14.6*.
Screening CCn1c(SCC(=O)OC)nnc1-c1ccccc1 returned Mtb bLac sens 3.2, UGM FP inh -0.3, RecA intein inh -2.3, Rv3671c protease -2.7, MazEF act -0.9 and TcdB GH inh 19.7*.
For C[C@@H]1CN([C@H](C)CO)C(=O)c2cc(NC(=O)Cc3ccccc3)ccc2O[C@@H]1CN(C)S(=O)(=O)c1ccccc1 the results were TcdB GH inh 0.0.
CCC(=O)N1CC2(C1)CN(C(=O)CN1CCOCC1)[C@@H](CO)c1c2c2ccc(OC)cc2n1C was read as TcdB GH inh -1.2.
For CN1C(=O)c2cc(NC(=O)c3cccc(F)c3)ccc2OC[C@H]2O[C@H](CC(=O)NCC3CCCCC3)CC[C@@H]21 the results were TcdB GH inh 10.8*.
Screening CO[C@@H]1CN(C)C(=O)c2ccc(NC(=O)CC(F)(F)F)cc2OC[C@H](C)N(C(C)=O)C[C@H]1C returned TcdB GH inh 0.5.
O=C(NC1CCCC1)[C@H]1[C@H](CO)[C@H]2Cn3c(ccc(-c4cccnc4)c3=O)[C@H]2N1CC1CC1 was read as TcdB GH inh 0.0.
O=C(Nc1ccccc1F)C(=Cc1sc(N2CCOCC2)nc1-c1ccccc1)C(=O)Nc1ccccc1F was read as Mtb bLac sens -4.4, UGM FP inh 11.6*, RecA intein inh -87.4, Rv3671c protease -1.0, MazEF act -289.2 and TcdB GH inh 0.5.
CS/C(=C\[N+](=O)[O-])Nc1ccc(Cl)cc1 was read as Mtb bLac sens 82.1, UGM FP inh 0.1, RecA intein inh 41.9*, Rv3671c protease -7.4 and MazEF act -2.6.
Screening CS(=O)(=O)c1ccc(C(=O)Nc2ccc(N3CCOCC3)cc2)c(Cl)c1 returned Mtb bLac sens 1.9, UGM FP inh -0.8, RecA intein inh 0.9, Rv3671c protease 2.0, MazEF act 6.8 and TcdB GH inh 0.7.
Screening C[C@@H](O)C#Cc1cnc2c(c1)C(=O)N([C@@H](C)CO)C[C@H](C)[C@@H](CN(C)Cc1ccc(-c3ccccc3)cc1)O2 returned TcdB GH inh -7.3.
For COc1cccc2c(=O)cn[nH]c12 the results were Mtb bLac sens 1.3, UGM FP inh 11.1*, RecA intein inh -5.9, Rv3671c protease -9.1 and MazEF act 8.2.
`Cc1ccc(C)c(S(=O)(=O)NCC(=O)Nc2sc3c(c2C(N)=O)CCC(C)C3)c1` (configuration not stated) gave Mtb bLac sens -1.4, UGM FP inh -3.6, RecA intein inh -9.0, Rv3671c protease -6.1 and MazEF act 56.1*.
Screening Oc1ccc2c(c1)OCC1(O)Cc3cc(O)c(O)cc3C21 (configuration not stated) returned TcdB GH inh -17.5.
For CCC(=O)N1CC2(C1)[C@@H](c1ccc(-c3cccc(F)c3)cc1)[C@@H](CO)N2CC1CC1 the results were TcdB GH inh 0.2.
